ST2 IL33 inh: inhibitors of human ST2 (IL1RL1) binding to IL-33, primary screen, biochemical, AlphaLISA; Interleukin-1 receptor-like 1 (Homo sapiens), Q01638; AlphaLISA ST2-Fc/biotin-IL-33 interaction, 1 h; inhibition, % for hits at 17 µM; 78,000 compounds, 2.3% hits; AID 1259354, 2018; in the data active = inhibition above about 30%
Target sequence (Q01638 whole entry, looked up): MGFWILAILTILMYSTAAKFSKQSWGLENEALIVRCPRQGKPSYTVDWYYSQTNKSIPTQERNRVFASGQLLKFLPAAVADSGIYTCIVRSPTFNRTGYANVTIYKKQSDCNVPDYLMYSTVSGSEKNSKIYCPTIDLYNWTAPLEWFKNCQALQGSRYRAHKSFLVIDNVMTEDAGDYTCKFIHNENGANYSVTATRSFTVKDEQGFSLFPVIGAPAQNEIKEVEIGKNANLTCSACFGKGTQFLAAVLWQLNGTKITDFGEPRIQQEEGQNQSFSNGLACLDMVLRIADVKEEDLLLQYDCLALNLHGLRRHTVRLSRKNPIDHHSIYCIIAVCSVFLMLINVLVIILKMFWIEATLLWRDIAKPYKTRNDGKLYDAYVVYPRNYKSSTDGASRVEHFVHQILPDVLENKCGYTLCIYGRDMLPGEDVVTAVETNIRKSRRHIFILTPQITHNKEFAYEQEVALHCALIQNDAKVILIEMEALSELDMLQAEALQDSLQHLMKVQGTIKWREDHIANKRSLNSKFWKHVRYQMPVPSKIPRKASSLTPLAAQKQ
An asterisk follows results filed as active. Many of the other results were omitted from the sample, so hits are more common in it than they were.

`Cc1cccc(C(=O)Nc2nc3c(s2)C(=O)CC(C(=O)N(C)Cc2csc(C)n2)C3)c1` (stereo not drawn) gave ST2 IL33 inh inactive.
`O=C(Nc1c[nH]c(=O)[nH]c1=O)c1ccc(Oc2ccc(C(=O)Nc3c[nH]c(=O)[nH]c3=O)cc2)cc1` gave ST2 IL33 inh 36%*.
Screening Cc1ccc(C)c(NS(=O)(=O)c2ccc(NS(=O)(=O)c3ccc(F)cc3)cc2)c1 returned ST2 IL33 inh inactive.
COc1cc2ccc(=O)oc2c(OC)c1O was read as ST2 IL33 inh inactive.
Screening CNc1nc(C(=O)N2CCC3(CCCN(C)CC3)CC2)cs1 returned ST2 IL33 inh inactive.
CN(C)C(=O)c1ccc2c(c1)N(CC(=O)NC1CCCC1)C(=O)C1CCCCN21 (stereo not drawn) was read as ST2 IL33 inh inactive.
For CC1CCCCC1NS(=O)(=O)c1ccc2c(c1)CCN2C(=O)C1CC1 (stereo not drawn) the results were ST2 IL33 inh inactive.
NS(=O)(=O)CCCC(=O)N1CCCC(CCc2c(F)cccc2F)C1 (stereo not drawn) was read as ST2 IL33 inh inactive.
Screening O=C(Nc1ccc2c(c1)CCC2)c1cc(N2CCOCC2)nc2ccccc12 returned ST2 IL33 inh inactive.
Cc1cccc(OCC(=O)Nc2sc3c(c2C#N)CCC3)c1C was read as ST2 IL33 inh inactive.
CN(CC1CCN(CCc2ccc(Cl)cc2)CC1)C(=O)Cn1c(=O)oc2ccccc21 was read as ST2 IL33 inh inactive.
For Cc1ccc(-n2c(SCC(=O)Nc3cccc(Cl)c3)nc3c(c2=O)SCC3)cc1 the results were ST2 IL33 inh 31%*.
`CC(=O)c1ccc(NC(=O)O[C@@H]2CO[C@H]3[C@@H]2OC[C@@H]3NC(=S)Nc2ccccc2)cc1` gave ST2 IL33 inh 41%*.
Screening Cc1ncccc1Oc1ncnc(N2CCCC(O)(CO)CC2)c1C (stereo not drawn) returned ST2 IL33 inh inactive.
CCCCN(CC)CCNC(=O)c1cc2cc3ccc(Cl)cc3nc2o1 was read as ST2 IL33 inh inactive.
For COc1ccc(Cc2nnc(NCc3ccco3)[nH]c2=O)cc1 the results were ST2 IL33 inh inactive.
`COCCOc1cc(-c2noc([C@@H]3CCCN3C3CCOCC3)n2)ccn1` gave ST2 IL33 inh inactive.
`Nc1nonc1-c1noc(COc2ccc(Cl)cc2)n1` gave ST2 IL33 inh inactive.
Screening O=C(N[C@H]1CCN2C(=O)c3cc(-c4cccs4)ccc3NC(=O)[C@H]12)c1cccc(F)c1 returned ST2 IL33 inh inactive.
For O=C(Nc1ccc(-c2ccco2)cc1)C1CCCN(Cc2cccc3c2OCO3)C1 (stereo not drawn) the results were ST2 IL33 inh inactive.
`Cc1ccc(C)c(Cn2nnc(C(=O)NCCc3ccc(Cl)cc3)c2N)c1` gave ST2 IL33 inh inactive.
CCn1nnnc1-c1ccc(OC)c(S(=O)(=O)Nc2ccc(OC)c(Cl)c2)c1 was read as ST2 IL33 inh inactive.
For CC(=O)c1ccc(N2CN=c3s/c(=C\c4cccc([N+](=O)[O-])c4)c(=O)n3C2)cc1 the results were ST2 IL33 inh inactive.
`NNc1nc2ccccc2s1` gave ST2 IL33 inh 68%*.
`COc1ccccc1Nc1ncnc2sc3c(c12)CCCC3` gave ST2 IL33 inh inactive.
COc1ccc(-c2csc(/C(C#N)=C/c3ccc(Cl)cc3)n2)cc1 was read as ST2 IL33 inh 34%*.
`COc1ccc(-c2cc(N3CCN(S(=O)(=O)c4ccc(CC(C)C)cc4)CC3)ncn2)cc1` gave ST2 IL33 inh inactive.
For CC(=O)c1c(C)nc(-c2ccccc2)nc1NC(=O)c1ccccc1 the results were ST2 IL33 inh inactive.
COc1cccc(C2CC(c3cccs3)=NN2C(=O)CSC2CCCCC2)c1OC (stereo not drawn) was read as ST2 IL33 inh 44%*.
Screening CCCc1nnc([C@H]2CCN(Cc3cccs3)C2)o1 returned ST2 IL33 inh inactive.
Screening CCc1ccc(CN(C)Cc2cnc3c(-c4ccccc4)cnn3c2)nc1 returned ST2 IL33 inh inactive.
`CCOc1cc(C=C2C(=O)OC(C)(C(C)(C)C)OC2=O)cc(I)c1O` (stereo not drawn) gave ST2 IL33 inh inactive.
`CCCC1COCCN1C(=O)c1cc(=O)c2ccccc2o1` (stereo not drawn) gave ST2 IL33 inh 40%*.
`O=C1C(=C(O)c2ccccc2)NS(=O)(=O)c2ccccc21` gave ST2 IL33 inh inactive.
Screening COc1ccc(CNC(=O)c2cc3cc4ccc(OC)cc4nc3s2)c(OC)c1 returned ST2 IL33 inh inactive.
O=c1/c(=C/c2ccco2)sc2n1CN(c1ccc([N+](=O)[O-])cc1)CN=2 was read as ST2 IL33 inh inactive.
Screening O=C(/C=C/c1ccc(O)cc1)OC[C@H]1O[C@@H](Oc2ccc(C(=O)/C=C/c3ccc(O)cc3)c(O)c2O)[C@H](O)[C@@H](O)[C@@H]1O returned ST2 IL33 inh inactive.
Cc1ccnc(N2CCC(Cc3nn(C)c(=O)n3-c3ccccc3)CC2)n1 was read as ST2 IL33 inh inactive.
For Cc1ccc(CNC(=O)CN2C(=O)/C(=C/c3ccccc3F)Sc3ccccc32)cc1 the results were ST2 IL33 inh inactive.

Screening results (PubChem)
